Data: PubChem BioAssay (EPA / NIEHS)
Results filed as inconclusive are left out. The source made the active and inactive calls. How the source made its calls, unless noted: active means hit-call score of the fitted dose curve at least 0.9, where 1 is the maximum; inactive means score below 0.9.

How the values were obtained:
[1] = molecular target: THRB (gene 7068) (UniProt P10828); assay: TOX21_TRB_COA_Antagonist_Followup_ratio: Tox21 Thyroid Hormone Receptor beta Antagonism through Coactivator Recruitment Follow-Up Assay, Ratio (AID 2283967; active means hit-call score of the fitted dose curve at least 0.9, where 1 is the maximum)
Sequence of THRB (gene 7068) (P10828 whole entry, looked up, the tested form may be a part): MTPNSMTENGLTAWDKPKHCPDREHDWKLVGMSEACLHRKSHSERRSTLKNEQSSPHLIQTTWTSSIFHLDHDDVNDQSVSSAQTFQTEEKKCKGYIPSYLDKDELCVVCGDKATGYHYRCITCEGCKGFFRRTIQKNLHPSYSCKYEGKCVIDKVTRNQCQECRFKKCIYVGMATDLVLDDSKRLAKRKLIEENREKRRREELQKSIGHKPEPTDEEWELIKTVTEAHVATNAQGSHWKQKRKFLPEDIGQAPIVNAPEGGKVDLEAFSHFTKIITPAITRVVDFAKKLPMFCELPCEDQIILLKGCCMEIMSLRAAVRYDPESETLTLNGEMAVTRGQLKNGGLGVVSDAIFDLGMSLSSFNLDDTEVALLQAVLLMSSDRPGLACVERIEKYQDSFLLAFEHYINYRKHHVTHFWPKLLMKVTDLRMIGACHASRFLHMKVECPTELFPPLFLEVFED
Summary of the method: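 Coactivator (SRC-2) recruitment to purified GST-TRβ ligand-binding domain is monitored by terbium-to-fluorescein energy transfer, emission ratio 520:495 nm. DMSO wells define 0% and T3 wells 100% activity.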

[2] = molecular target: Retinoic acid receptor RXR-alpha (Homo sapiens) (UniProt P19793); assay: TOX21_TR_RXR_BLA_Antagonist_Followup_ratio: Tox21 Thyroid Hormone Receptor beta Retinoid X Receptor alpha (RXRa) Antagonism Beta-lactamase (BLA) Follow-Up Assay, Ratio (AID 2283972; active means hit-call score of the fitted dose curve at least 0.9, where 1 is the maximum)
Sequence of Retinoic acid receptor RXR-alpha (Homo sapiens) (P19793 whole entry, looked up, the tested form may be a part): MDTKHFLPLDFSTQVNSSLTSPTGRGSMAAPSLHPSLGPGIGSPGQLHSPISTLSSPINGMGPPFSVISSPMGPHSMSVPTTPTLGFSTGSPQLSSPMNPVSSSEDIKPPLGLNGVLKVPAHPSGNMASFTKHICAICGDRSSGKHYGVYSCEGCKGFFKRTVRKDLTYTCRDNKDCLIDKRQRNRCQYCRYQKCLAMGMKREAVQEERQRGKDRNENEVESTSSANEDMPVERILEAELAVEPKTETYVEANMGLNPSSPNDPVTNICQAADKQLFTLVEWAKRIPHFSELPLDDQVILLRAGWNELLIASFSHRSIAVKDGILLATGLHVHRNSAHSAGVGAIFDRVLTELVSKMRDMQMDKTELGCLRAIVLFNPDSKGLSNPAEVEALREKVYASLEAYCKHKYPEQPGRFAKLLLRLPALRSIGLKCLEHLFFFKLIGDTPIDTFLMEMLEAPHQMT
Summary of the method: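 Beta-lactamase reporter readout as cleaved/uncleaved substrate ratio (460:530 nm) after 2 h substrate loading at room temperature. GAL4-RXRa bla HEK293T cells were exposed 16 h at 37C to 11-point compound series; loss of signal scored against DMSO baseline.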

[3] = TOX21_TR_RXR_BLA_Antagonist_Followup_viability: Viability Assessment in the Tox21 Thyroid Hormone Receptor beta Retinoid X Receptor alpha (RXRa) Antagonism Beta-lactamase (BLA) Follow-Up Assay (AID 2283979; active means hit-call score of the fitted dose curve at least 0.9, where 1 is the maximum)
Summary of the method: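 RXRa-UAS-bla HEK293T cells seeded 2,500/well in phenol red-free DMEM with 2% charcoal-stripped FBS, attached 5 h, then exposed to compounds at 11 concentrations in triplicate for 16 h at 37C/5% CO2. Viability read by CellTiter-Glo ATP luminescence; bidirectional fit versus DMSO.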

[4] = molecular target: Retinoic acid receptor RXR-alpha (Homo sapiens) (UniProt P19793); assay: TOX21_TR_RXR_BLA_Agonist_Followup_ratio: Tox21 Thyroid Hormone Receptor beta Retinoid X Receptor alpha (RXRa) Agonism Beta-lactamase (BLA) Follow-Up Assay, Ratio (AID 2283968; active means hit-call score of the fitted dose curve at least 0.9, where 1 is the maximum)
Summary of the method: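 Read-out: blue/green (460:530 nm) FRET ratio from cleaved vs uncleaved CCF4 substrate, fitted for gain of signal relative to DMSO. Cells: HEK293T with RXRa-UAS-bla reporter; 16 h compound exposure, 11 concentrations, triplicate.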

[5] = TOX21_TR_RXR_BLA_Agonist_Followup_viability: Viability Assessment in the Tox21 Thyroid Hormone Receptor beta Retinoid X Receptor alpha (RXRa) Agonism Beta-lactamase (BLA) Follow-Up Assay (AID 2283970; active means hit-call score of the fitted dose curve at least 0.9, where 1 is the maximum)
Summary of the method: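 CellTiter-Glo ATP quantitation as viability read-out in RXRa-bla HEK293T cells (2,500/well, charcoal-stripped 2% FBS medium), 16h compound incubation at 37C. Loss of signal versus DMSO taken as cytotoxicity, analyzed by bidirectional curve fitting.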

[6] = CCTE_Harrill_HTTr_Viability_DMEM_6hr: (Pilot) CCTE's 6-hour Cell Viability Assessment for the High-Throughput Transcriptomics (HTTr) Platform, in MCF-7 cells cultured in DMEM + 10% fetal bovine serum, Harrill Lab (AID 2283973)
Summary of the method: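 Propidium iodide uptake imaged by high-content analysis after six hours of chemical treatment in an eight-concentration series. Cells: MCF-7 grown in DMEM with 10% fetal bovine serum; DMSO as baseline.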

[7] = CCTE_Harrill_HTTr_Viability_DMEM_12hr: (Pilot) CCTE's 12-hour Cell Viability Assessment for the High-Throughput Transcriptomics (HTTr) Platform, in MCF-7 cells cultured in DMEM + 10% fetal bovine serum, Harrill Lab (AID 2283974)
Summary of the method: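 Propidium iodide dye exclusion imaged by high-content microscopy after 12 h chemical exposure (eight concentrations) of MCF-7 cells grown in DMEM plus 10% FBS; values fitted in both directions relative to DMSO.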

[8] = CCTE_Harrill_HTTr_Viability_DMEM_24hr: (Pilot) CCTE's 24-hour Cell Viability Assessment for the High-Throughput Transcriptomics (HTTr) Platform, in MCF-7 cells cultured in DMEM + 10% fetal bovine serum, Harrill Lab (AID 2283975)
Summary of the method: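 Pilot study: propidium iodide dye exclusion, imaged by high content microscopy, after 24 h compound exposure (eight concentrations) in MCF-7 cultured in DMEM + 10% fetal bovine serum; DMSO served as negative control and baseline.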

[9] = CCTE_Harrill_HTTr_Viability_PRF_DMEM_6hr: (Pilot) CCTE's 6-hour Cell Viability Assessment for the High-Throughput Transcriptomics (HTTr) Platform, in MCF-7 cells cultured phenol red-free DMEM + 10% charcoal-stripped fetal bovine serum, Harrill Lab (AID 2283976)
Summary of the method: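 Membrane integrity by high-content imaging of propidium iodide uptake, six hours after dosing with eight concentrations. Cells: MCF-7 grown in phenol red-free DMEM plus 10% charcoal-stripped serum; DMSO serves as baseline for bidirectional fits.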

[10] = CCTE_Harrill_HTTr_Viability_PRF_DMEM_12hr: (Pilot) CCTE's 12-hour Cell Viability Assessment for the High-Throughput Transcriptomics (HTTr) Platform, in MCF-7 cells cultured in phenol red-free DMEM + 10% charcoal-stripped fetal bovine serum, Harrill Lab (AID 2283977)
Summary of the method: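 Membrane integrity was scored via propidium iodide dye exclusion imaging, fitted in both directions relative to DMSO. Compounds ran as eight-point dilutions for 12 hours on MCF-7 grown in phenol red-free DMEM plus 10% charcoal-stripped serum.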

[11] = CCTE_Harrill_HTTr_Viability_PRF_DMEM_24hr: (Pilot) CCTE's 24-hour Cell Viability Assessment for the High-Throughput Transcriptomics (HTTr) Platform, in MCF-7 cells cultured in phenol red-free DMEM + 10% charcoal-stripped fetal bovine serum, Harrill Lab (AID 2283980)
Summary of the method: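 Propidium iodide exclusion imaged at 24 h after dosing scores viability; cells were MCF-7 grown in phenol red-free DMEM plus 10% charcoal-stripped serum, tested in eight concentrations, fitted in both directions against DMSO.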

[12] = CCTE_Harrill_HTTr_Apoptosis_DMEM_6hr: (Pilot) CCTE's 6-hour Apoptosis Assessment for the High-Throughput Transcriptomics (HTTr) Platform, in MCF-7 cells cultured in DMEM + 10% fetal bovine serum, Harrill Lab (AID 2283981)
Summary of the method: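 MCF-7 cells grown in DMEM + 10% FBS were exposed for 6 hours to an eight-point dilution series. CellEvent Caspase 3/7 Green signal was imaged; activity fitted bidirectionally against DMSO.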

[13] = CCTE_Harrill_HTTr_Apoptosis_DMEM_12hr: (Pilot) CCTE's 12-hour Apoptosis Assessment for the High-Throughput Transcriptomics (HTTr) Platform, in MCF-7 cells cultured in DMEM + 10% fetal bovine serum, Harrill Lab (AID 2283982)
Summary of the method: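 Caspase-3/7 activity was measured by high-content imaging (CellEvent Caspase 3/7 Green) after a 12-hour exposure of MCF-7 cells grown in DMEM with 10% FBS. Eight-point concentration series, fitted bidirectionally against vehicle.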

[14] = CCTE_Harrill_HTTr_Apoptosis_DMEM_24hr: (Pilot) CCTE's 24-hour Apoptosis Assessment for the High-Throughput Transcriptomics (HTTr) Platform, in MCF-7 cells cultured in DMEM + 10% fetal bovine serum, Harrill Lab (AID 2283983)
Summary of the method: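 Caspase-3/7 activity read by high-content imaging (CellEvent Green reagent) 24 h after dosing. MCF-7 cells grown in DMEM with 10% FBS received an eight-point concentration series; fits were bidirectional versus DMSO.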

[15] = CCTE_Harrill_HTTr_Apoptosis_PRF_DMEM_6hr: (Pilot) CCTE's 6-hour Apoptosis Assessment for the High-Throughput Transcriptomics (HTTr) Platform, in MCF-7 cells cultured phenol red-free DMEM + 10% charcoal-stripped fetal bovine serum, Harrill Lab (AID 2283984)
Summary of the method: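 Caspase-3/7 activity (CellEvent Green) read by high-content imaging 6 h after dosing, eight concentrations. Cells: MCF-7, phenol red-free DMEM with 10% charcoal-stripped serum. Curves fit both directions against DMSO.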

[16] = CCTE_Harrill_HTTr_Apoptosis_PRF_DMEM_12hr: (Pilot) CCTE's 12-hour Apoptosis Assessment for the High-Throughput Transcriptomics (HTTr) Platform, in MCF-7 cells cultured in phenol red-free DMEM + 10% charcoal-stripped fetal bovine serum, Harrill Lab (AID 2283985)
Summary of the method: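 Caspase-3/7 activity by CellEvent Green high content imaging after 12 h compound exposure (eight concentrations) in MCF-7 grown in phenol red-free DMEM plus 10% charcoal-stripped serum; DMSO as baseline.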

[17] = CCTE_Harrill_HTTr_Apoptosis_PRF_DMEM_24hr: (Pilot) CCTE's 24-hour Apoptosis Assessment for the High-Throughput Transcriptomics (HTTr) Platform, in MCF-7 cells cultured in phenol red-free DMEM + 10% charcoal-stripped fetal bovine serum, Harrill Lab (AID 2283986)
Summary of the method: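 Eight concentrations tested for 24 h on MCF-7 grown in charcoal-stripped serum, phenol red-free DMEM. High content imaging of CellEvent Caspase 3/7 Green signal gives apoptosis read-out, fitted both ways relative to DMSO.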

Measured: outcome

CO/C=C(/C(=O)OC)c1ccccc1COc1cccc(C(F)(F)F)n1
inactive: [1] | [2] | [3]

C[C@]12CCC(=O)C=C1CC[C@@H]1[C@@H]2CC[C@@]2(C)[C@H]1CC[C@]2(C)O
inactive: [1] | [3]

Cc1cc(O)ccc1Cl
inactive: [4] | [5]

CCC(C)(c1ccc(O)cc1)c1ccc(O)cc1
not listed: [1] | [2] | [3] | [4] | [5]
inactive: all other assays above

CC(C)(c1ccccc1)c1ccc(O)cc1
not listed: [1] | [2] | [3] | [4] | [5]
inactive: all other assays above
